Potency and outcome data for 7 compounds are collected here from PubChem BioAssay (Tox21).

Experiment [1] is described as follows: qHTS assay to identify small molecule antagonists of the thyroid receptor (TR) signaling pathway - cell viability counter screen (AID 743064). Note: nearly all actives have a fitted effect of over 50% in size. The essentials:
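GH3.TRE-Luc rat pituitary cells dosed after 4 hr plating, co-stimulated with T3 at 1 nM final, incubated 23.5 h at 37 C. Viability measured in the same wells by CellTiter-Fluor fluorescence after 30 min further at 37 C.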
In general terms: Quantitative high-throughput screening tests each substance at several concentrations.

Experiment [2] in a line: qHTS assay to identify small molecule antagonists of the thyroid receptor (TR) signaling pathway (AID 743065). Note: series mostly up to about 70 µM; nearly all actives have a fitted effect of over 55% in size. The essentials: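 GH3.TRE-Luc rat pituitary cells (two TREs driving luciferase) were dosed with compound, then stimulated with 1 nM T3 (final) for 23.5 h at 37 C. ONE-Glo luminescence was the read-out, with CellTiter-Fluor fluorescence as the cytotoxicity counter-screen.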

The subject of experiment [3] is thyroid hormone receptor (rat, GH3 cells). Kind of experiment: qHTS assay to identify small molecule agonists of the thyroid receptor (TR) signaling pathway (AID 743066; calls by dose curve).
Experiment [4] concerns the target Estrogen receptor (Homo sapiens) (UniProt P03372). Kind of experiment: qHTS assay to identify small molecule antagonists of the estrogen receptor alpha (ER-alpha) signaling pathway (AID 743069; active = well fitted curve in the direction sought with a large enough effect in the signal ratio in the repeat runs, not every such curve was filed as active; the % refers to the signal ratio). An outline of the steps: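 Beta-lactamase FRET fluorescence is read after 2 hr at room temperature with LiveBLAzer B/G substrate. Before that, ER-alpha-bla HEK293 cells sit 4 hr after plating, then receive compound plus 17beta-estradiol and incubate 18 hr at 37C.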

A short description of experiment [5]: qHTS assay to identify small molecule antagonists of the estrogen receptor alpha (ER-alpha) signaling pathway - cell viability counter screen (AID 743074; calls by dose curve;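 note: HEK293 cells carrying ER-alpha-UAS-bla reporter stimulated with 17beta-estradiol; nearly all actives have a fitted effect of over 45% in size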).
Experiment [6] deals with Estrogen receptor (Homo sapiens) (UniProt P03372). Description: qHTS assay to identify small molecule agonists of the estrogen receptor alpha (ER-alpha) signaling pathway (AID 743075; calls by dose curve;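 note: HEK293 GripTite cells with ER-alpha and UAS-driven beta-lactamase reporter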).
For experiment [7] the target is unchanged. Description: qHTS assay to identify small molecule agonists of the estrogen receptor alpha (ER-alpha) signaling pathway using the BG1 cell line (AID 743079). Note: nearly all actives have a fitted effect of over 20% in size. Note: potency is the fitted concentration of half-maximal effect.
The nature of experiment [8]: qHTS assay to identify small molecule antagonists of the estrogen receptor alpha (ER-alpha) signaling pathway using the BG1 cell line (AID 743080; calls by dose curve;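 note: BG1 cells stimulated with 17beta-estradiol alongside compound; series mostly up to about 70 µM; nearly all actives have a fitted effect of over 25% in size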). An outline of the steps: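 Luminescence from a 4×ERE-luciferase reporter in BG1-Luc-4E2 cells served as read-out. Cells, pre-cultured 5 days in stripped-serum phenol-red-free medium, were exposed to compound with 17beta-estradiol co-stimulation for 21.5 h at 37 C.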

The nature of experiment [9]: qHTS assay to identify small molecule antagonists of the estrogen receptor alpha (ER-alpha) signaling pathway using the BG1 cell line - cell viability counter screen (AID 743081).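 Note: compound given together with 17beta-estradiol as the ER stimulus; series mostly up to about 70 µM; nearly all actives have a fitted effect of over 45% in size.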
The target in experiment [10] is Aromatase (Homo sapiens) (UniProt P11511). Kind of experiment: qHTS assay to identify aromatase inhibitors (AID 743083). Note: series mostly up to about 70 µM; nearly all actives have a fitted effect of over 55% in size.
Experiment [11] can be described thus: qHTS assay to identify aromatase inhibitors - cell viability counter screen (AID 743084).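 Note: cells stimulated with testosterone during compound exposure; nearly all actives have a fitted effect of over 55% in size.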
Experiment [12] deals with Aryl hydrocarbon receptor (Homo sapiens) (UniProt P35869). Description: qHTS assay to identify small molecule that activate the aryl hydrocarbon receptor (AhR) signaling pathway (AID 743085).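 Note: HG2L7.5c1 human HepG2 liver cells with stably integrated DRE-driven firefly reporter; series mostly up to about 70 µM; nearly all actives have a fitted effect of over 15% in size.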 The essentials:
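HepG2 cells stably carrying a 20-DRE firefly luciferase reporter (HG2L7.5c1) treated with compound for 24 hr at 37C. Luciferase read by ONE-Glo luminescence, with CellTiter-Fluor viability read first.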

Experiment [13] in a line: qHTS assay to identify small molecule that activate the aryl hydrocarbon receptor (AhR) signaling pathway - cell viability counter screen (AID 743086).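 Note: HepG2 liver cells carrying the AhR DRE luciferase reporter; series mostly up to about 70 µM; nearly all actives have a fitted effect of over 45% in size.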 An outline of the steps:
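HepG2-AhR-luc (HG2L7.5c1) cells, 4000/well, treated 24 h at 37 C with compound; viability measured as CellTiter-Fluor fluorescence after 30 min in the same wells as the luciferase read.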

Experiment [14] deals with Peroxisome proliferator-activated receptor gamma (Homo sapiens) (UniProt P37231). Description: qHTS assay to identify small molecule agonists of the peroxisome proliferator-activated receptor gamma (PPARg) signaling pathway (AID 743094; active = well fitted activation curve with a large enough effect in the signal ratio in the repeat runs, not every such curve was filed as active; the % refers to the signal ratio). An outline of the steps:
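HEK293H PPARg-bla cells, 5 h settle at 37C/5% CO2; compound (DMSO) 17 h, 37C; B/G FRET substrate 1 h RT; fluorescence intensity read-out. qHTS format.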

The target is the same in experiment [15]. Description: qHTS assay to identify small molecule antagonists of the peroxisome proliferator-activated receptor gamma (PPARg) signaling pathway (AID 743191; calls by dose curve; note: series mostly up to about 63 µM; nearly all actives have a fitted effect of over 30% in size). An outline of the steps: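 GeneBLAzer PPARg UAS-bla HEK293H cells, 5 h post-plating, exposed to compounds 17 h at 37C. LiveBLAzer B/G FRET substrate added for 1 h at room temperature; beta-lactamase reporter read by fluorescence intensity.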

Experiment [16] can be described thus: qHTS assay to identify small molecule antagonists of the peroxisome proliferator-activated receptor gamma (PPARg) signaling pathway - cell viability counter screen (AID 743194). Note: nearly all actives have a fitted effect of over 55% in size. An outline of the steps: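 Cytotoxicity counter screen in PPARg-bla HEK293H cells, same wells as reporter assay. Compounds plus 50 nM rosiglitazone (final) for 17 h at 37 C, then viability read by CellTiter-Glo luminescence.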

The nature of experiment [17]: qHTS assay for small molecule agonists of the antioxidant response element (ARE) signaling pathway - cell viability counter screen (AID 743203; calls by dose curve; note: nearly all actives have a fitted effect of over 55% in size). An outline of the steps: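 Luminescence read-out (CellTiter-Glo, 30 min at room temperature) measured cell viability in the same wells as the ARE beta-lactamase reporter. HepG2 ARE-bla cells were treated with compounds for 16 hrs at 37C/5% CO2.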

A short description of experiment [18]: qHTS assay for small molecule activators of the heat shock response signaling pathway - cell viability counter screen (AID 743209). Note: nearly all actives have a fitted effect of over 50% in size. An outline of the steps:
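HSE-bla HeLa; 1500 cells/well; overnight 37 C, 5% CO2; compound 5 h 37 C; LiveBLAzer B/G substrate 2.5 h RT; CellTiter-Glo 30 min RT; luminescence.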

Experiment [19] is described as follows: qHTS assay for small molecule activators of the heat shock response signaling pathway (AID 743210; active = well fitted activation curve with a large enough effect in the signal ratio in the repeat runs, with a control signal flat, not every such curve was filed as active; the % refers to the signal ratio;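 note: HeLa cells with beta-lactamase reporter driven by heat shock elements; series mostly up to about 63 µM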). An outline of the steps:
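Beta-lactamase reporter read-out: FRET substrate fluorescence after 2.5 h at RT, following 5 h compound treatment at 37 C of HeLa cells carrying HSE-driven bla reporter; quantitative HTS format.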

Experiment [20] in a line: qHTS assay for small molecule agonists of the antioxidant response element (ARE) signaling pathway (AID 743202; active = well fitted activation curve with a large enough effect in the signal ratio in the repeat runs, not every such curve was filed as active; the % refers to the signal ratio). The essentials:
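HepG2 ARE-bla reporter line, 2,000 cells/well; 5 h preincubation 37 C/5% CO2; compound (DMSO) 16 h 37 C; B/G FRET substrate 2 h RT; fluorescence intensity.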

Records with an inconclusive call do not appear. Active and inactive are the calls of the source. Unless noted, calls come from the whole dose curve; as a rule, active = well fitted curve in the direction sought with a large enough effect in the repeat runs; inconclusive = weak or mixed curves; inactive = no such curve, though single readings can be large; an effect the other way counts as inactive or inconclusive.

Chain of Estrogen receptor (Homo sapiens) (P03372 whole entry, looked up): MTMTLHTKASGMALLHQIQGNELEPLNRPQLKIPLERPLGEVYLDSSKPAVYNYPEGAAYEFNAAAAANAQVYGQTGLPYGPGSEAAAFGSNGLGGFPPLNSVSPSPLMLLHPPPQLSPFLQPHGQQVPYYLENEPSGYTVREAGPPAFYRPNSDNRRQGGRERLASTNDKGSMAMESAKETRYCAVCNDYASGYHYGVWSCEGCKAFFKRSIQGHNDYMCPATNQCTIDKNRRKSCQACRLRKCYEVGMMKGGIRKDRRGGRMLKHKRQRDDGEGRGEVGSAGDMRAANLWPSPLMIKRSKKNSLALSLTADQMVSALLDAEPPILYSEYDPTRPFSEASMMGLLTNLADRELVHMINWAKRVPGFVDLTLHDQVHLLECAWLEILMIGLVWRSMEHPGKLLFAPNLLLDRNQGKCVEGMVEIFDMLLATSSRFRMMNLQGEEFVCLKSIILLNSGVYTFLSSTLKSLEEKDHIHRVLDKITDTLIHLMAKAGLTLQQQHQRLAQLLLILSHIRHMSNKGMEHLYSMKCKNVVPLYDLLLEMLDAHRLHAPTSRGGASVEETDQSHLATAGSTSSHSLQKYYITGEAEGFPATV
Chain of Aromatase (Homo sapiens) (P11511 whole entry, looked up): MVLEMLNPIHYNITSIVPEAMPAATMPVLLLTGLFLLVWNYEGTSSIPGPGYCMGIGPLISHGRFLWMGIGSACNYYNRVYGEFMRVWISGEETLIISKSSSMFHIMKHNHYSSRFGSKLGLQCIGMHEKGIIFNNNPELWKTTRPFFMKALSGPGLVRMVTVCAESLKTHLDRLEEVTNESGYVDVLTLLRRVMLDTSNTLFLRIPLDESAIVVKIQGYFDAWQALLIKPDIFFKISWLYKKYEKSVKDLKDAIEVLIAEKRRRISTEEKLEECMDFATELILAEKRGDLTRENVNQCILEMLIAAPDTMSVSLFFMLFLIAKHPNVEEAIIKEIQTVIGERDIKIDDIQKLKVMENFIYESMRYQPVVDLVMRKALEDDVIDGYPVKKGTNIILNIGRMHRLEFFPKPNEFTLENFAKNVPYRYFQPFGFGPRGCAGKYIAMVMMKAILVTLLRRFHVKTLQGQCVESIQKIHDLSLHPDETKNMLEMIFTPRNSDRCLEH
Chain of Aryl hydrocarbon receptor (Homo sapiens) (P35869 whole entry, looked up): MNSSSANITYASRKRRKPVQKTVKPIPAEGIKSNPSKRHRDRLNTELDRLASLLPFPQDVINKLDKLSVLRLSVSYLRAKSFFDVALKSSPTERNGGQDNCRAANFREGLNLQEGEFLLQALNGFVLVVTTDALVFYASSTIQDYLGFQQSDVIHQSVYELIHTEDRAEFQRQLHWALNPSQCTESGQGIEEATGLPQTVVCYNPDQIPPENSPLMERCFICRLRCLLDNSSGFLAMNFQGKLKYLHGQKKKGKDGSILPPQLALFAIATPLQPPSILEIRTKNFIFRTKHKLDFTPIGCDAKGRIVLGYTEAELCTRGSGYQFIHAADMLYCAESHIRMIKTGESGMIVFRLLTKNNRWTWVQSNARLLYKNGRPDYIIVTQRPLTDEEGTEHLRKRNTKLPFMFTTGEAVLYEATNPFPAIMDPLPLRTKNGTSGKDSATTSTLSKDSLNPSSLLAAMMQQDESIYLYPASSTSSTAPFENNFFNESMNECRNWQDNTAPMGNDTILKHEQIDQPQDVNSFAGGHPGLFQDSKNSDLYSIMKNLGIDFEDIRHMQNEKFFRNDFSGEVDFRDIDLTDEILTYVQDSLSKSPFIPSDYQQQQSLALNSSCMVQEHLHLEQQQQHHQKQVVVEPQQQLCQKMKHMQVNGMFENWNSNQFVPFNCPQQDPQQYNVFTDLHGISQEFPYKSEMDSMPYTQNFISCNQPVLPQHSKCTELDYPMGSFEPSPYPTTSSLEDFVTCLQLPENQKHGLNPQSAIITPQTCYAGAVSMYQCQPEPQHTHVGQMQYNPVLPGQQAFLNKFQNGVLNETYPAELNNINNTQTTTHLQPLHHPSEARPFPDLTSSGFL
Chain of Peroxisome proliferator-activated receptor gamma (Homo sapiens) (P37231 whole entry, looked up): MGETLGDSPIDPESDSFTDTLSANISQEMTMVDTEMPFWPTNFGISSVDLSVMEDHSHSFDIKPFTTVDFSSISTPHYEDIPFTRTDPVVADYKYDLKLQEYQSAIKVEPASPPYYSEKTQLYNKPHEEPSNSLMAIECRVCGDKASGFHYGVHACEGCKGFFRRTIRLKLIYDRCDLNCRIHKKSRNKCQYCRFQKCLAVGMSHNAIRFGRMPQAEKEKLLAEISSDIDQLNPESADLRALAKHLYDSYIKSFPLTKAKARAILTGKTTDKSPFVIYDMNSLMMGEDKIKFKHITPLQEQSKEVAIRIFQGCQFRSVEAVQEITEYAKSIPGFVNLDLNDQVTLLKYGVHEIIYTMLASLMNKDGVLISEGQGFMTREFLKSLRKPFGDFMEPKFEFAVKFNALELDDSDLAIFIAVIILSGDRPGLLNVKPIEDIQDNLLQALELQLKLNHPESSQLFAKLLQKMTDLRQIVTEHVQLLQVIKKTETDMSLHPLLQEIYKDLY

With `Cc1ccc(N(CCO)CCO)cc1`, the Potency result in experiment [1], in [2], in experiment [3], in experiment [4], in experiment [5] and in experiment [6] was “inactive” each time. Also, the Potency entry in experiment [7], in experiment [8], in [9], in experiment [10], in experiment [11] and in [12] was “inactive” each time. In addition, the Potency entry in [13], in experiment [15], in experiment [16], in experiment [17], in experiment [18] and in experiment [19] was “inactive” in each case. Also, the outcome in experiment [14] was inactive.
In the case of `Cc1ccc(Nc2c(F)cccc2Cl)c(CC(=O)O)c1`, the Potency result in [1], in [2], in experiment [3], in [4], in [5] and in experiment [6] was “inactive” in each case. For the same compound, the Potency entry in experiment [7], in experiment [8], in experiment [9], in experiment [10], in [11] and in experiment [13] was “inactive” throughout. The Potency result in experiment [16], in [17], in [18] and in experiment [19] was “inactive” throughout.
Consider `COC(=O)CC(C(C)=O)C(=O)OC` (stereo unspecified), for which the Potency result in experiment [1], in experiment [2], in experiment [3], in [4], in experiment [5] and in experiment [6] was “inactive” throughout. The Potency result in [7], in [8], in experiment [9], in [10], in [11] and in experiment [12] was “inactive” each time. In addition, the Potency entry in experiment [13], in [16], in [17], in experiment [18] and in experiment [19] was “inactive” in each case. Further, the outcome in experiment [14] was inactive.
With `O=C(O)CNC(=O)c1ccccc1I`, the Potency entry in experiment [1], in experiment [2], in experiment [3], in [4], in experiment [5] and in [6] was “inactive” in each case. Also, the Potency entry in experiment [7], in experiment [8], in [9], in experiment [10], in experiment [11] and in [12] was “inactive” each time. In addition, the Potency entry in experiment [16], in [20], in experiment [17] and in [18] was “inactive” throughout. Further, in experiment [14], the call was inactive.
As for `CC(C)C(=O)OCCOc1ccccc1`, the Potency result in experiment [1], in [2], in experiment [3], in [4], in experiment [5] and in [6] was “inactive” in each case. Besides, the Potency result in experiment [7], in [8], in [9], in [10], in experiment [11] and in experiment [12] was “inactive” each time. In addition, the Potency entry in [13], in experiment [15], in experiment [16], in [20], in experiment [17] and in experiment [18] was “inactive” throughout. In experiment [19], the Potency result was “inactive”. The outcome in experiment [14] was inactive.
Regarding `CC(=O)C(=O)CC(C)C`, the Potency result in [1], in experiment [2], in [3], in experiment [4], in experiment [5] and in experiment [6] was “inactive” in each case. The Potency entry in experiment [8], in experiment [9], in [10], in experiment [11], in experiment [12] and in experiment [13] was “inactive” throughout. Besides, the Potency result in experiment [16], in experiment [20], in experiment [17] and in experiment [18] was “inactive” throughout. In [7], the Potency was 34.2 µM (active). In addition, the compound was classed as inactive in experiment [14].
Consider `O=C(NC(Cc1cc(=O)[nH]c2ccccc12)C(=O)O)c1ccc(Cl)cc1` (stereo unspecified), for which the Potency result in experiment [1], in experiment [2], in [3], in experiment [4], in [5] and in experiment [6] was “inactive” throughout. Also, the Potency entry in experiment [7], in experiment [8], in [9], in [10], in experiment [11] and in experiment [12] was “inactive” throughout. The Potency entry in experiment [13], in [16], in experiment [20], in experiment [17], in experiment [18] and in experiment [19] was “inactive” in each case.
